Screening results: PubChem BioAssay, Broad Institute
An excerpt weighted towards active compounds, which were near 6.7% of everything screened.
T cruzi growth-1: blocks T. cruzi growth in NIH3T3 culture | T. cruzi beta-gal in NIH3T3, GalScreen luminescence, 90 h | inhibition, % at 8.34 µM | 5.9% of 77,000 active | AID 624255;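 active = mean inhibition above about 93%, with at least 55% of replicates each passing it, limit read from the data, passing the limit was not always enough; inconclusive = only one of those two conditions holds; inactive = neither condition holds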
C diff HTS: inhibitors of Clostridium difficile growth. Clostridium difficile clinical isolate growth, OD600, 24 h; active compounds read low. growth activity, negative = inhibition, % at 16 µg/mL (by protocol). 0.25% of 86,000 active;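 active = mean growth activity at or below -80% and every replicate also at or below -80%; inconclusive = mean at or below -80% but some replicate above -80%; inactive = mean growth activity above -80%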;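 also: 0% = DMSO wells and -100% = levofloxacin 16 µg/mL wells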
Pf Dd2 inh: P. falciparum Dd2 growth inhibition | 2.3% of 94,000 active | activity change, % at 10 µM | SYBR Green, 72 h; active compounds read low; in the data active = activity change below about -80%; inconclusive = no clear call, values can overlap the other calls
T cruzi growth-2: inhibitors of T. cruzi proliferation. T. cruzi beta-gal in NIH3T3, GalScreen luminescence, 90 h. 72% of 5,600 active. shares compounds with T cruzi growth-1. AID 651739. inhibition, % at 8.35 µM;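 active = mean replicate inhibition above about 95% and at least 55% of replicates individually reaching it, limit read from the data; inconclusive = only one of the two criteria is met; inactive = neither criterion is met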
T cruzi growth-3: Trypanosoma cruzi proliferation inhibition; T. cruzi beta-gal in NIH3T3, GalScreen luminescence, 90 h; inhibition, % at 2.09 µM; 21% of 5,600 active; shares compounds with T cruzi growth-1;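 active = mean inhibition above about 95%, with at least 55% of replicates also reaching it, limit read from the data; inconclusive = meets just one of the two conditions; inactive = meets neither condition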;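 also: plate controls were neutral control median for no effect and positive control median for full effect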
NIH3T3 tox: kills mouse NIH/3T3 fibroblasts; shares compounds with T cruzi growth-1; NIH/3T3 viability, CellTiter-Glo ATP luminescence, 90 h; cytotoxicity (signal decrease), % at 8.35 µM; 14% of 5,600 active;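 active = mean signal decrease across replicates above about 35% based on untreated-well scatter, with enough replicates individually passing, limit read from the data; inconclusive = no rule stated though some were filed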;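 also: 0% = median of neutral control wells and 100% = median of positive control wells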
NIH3T3 tox 2: cytotoxicity in mouse NIH/3T3 fibroblasts | NIH/3T3 viability, CellTiter-Glo ATP luminescence, 90 h | inhibition, % at 24.9 µM | shares compounds with T cruzi growth-1 | 56% of 5,600 active;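 active = mean loss of cell viability signal at or above a set limit, and enough replicates individually reaching it; inconclusive = meets only the mean limit or only the replicate share; inactive = meets neither condition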;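 also: 0% = median of neutral control wells and 100% = median of positive control wells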
Numbers without * were called inactive; ? = inconclusive; / = not tested or not shown.

SMILES	T cruzi growth-1	C diff HTS	Pf Dd2 inh	T cruzi growth-2	T cruzi growth-3	NIH3T3 tox	NIH3T3 tox 2
CC(=O)N1CCCCN2[C@H](CO)[C@H](c3ccc(-c4cccc(C)c4)cc3)[C@@H]2C1	78.2	-10.6	-23.9	/	/	/	/
O=S(=O)(c1ccccc1)N1C[C@H]2[C@@H](c3ccccc31)[C@H](CO)N2Cc1ccc2c(c1)OCO2	?	-9.1	-11.8	93.3	41.9	-5.3	3.1
Cc1ccccc1-c1cnc2c(c1)C(=O)N([C@@H](C)CO)C[C@@H](C)[C@H](CN(C)Cc1cccnc1)O2	41.3	0.6	12.3	/	/	/	/
COc1ccccc1C#Cc1ccc([C@H]2[C@H](CO)N3CCCCN(S(C)(=O)=O)C[C@@H]23)cc1	?	3.6	-13.5	105.9*	73.9	38.5*	69.8*
C[C@H]1CN([C@@H](C)CO)S(=O)(=O)c2ccc(C3=CCCC3)cc2O[C@@H]1CN(C)C(=O)c1ccc(F)cc1	/	4.9	-53.2	/	/	/	/
C[C@H](CO)N1C[C@H](C)[C@H](CN(C)C(=O)c2ccncc2)Oc2cc(/C=C/c3ccccc3)ccc2S1(=O)=O	103.1*	-1.6	2.7	96.8*	79.5	19.5	59.5*
COc1ccc(S(=O)(=O)Nc2ccc3c(c2)C(=O)N([C@H](C)CO)C[C@H](C)[C@H](CN(C)C(=O)Nc2ccccc2)OCCCC[C@H](C)O3)cc1	98.8*	-0.4	-46.5	108.1*	37.5	-17.7	-19.1
COc1ccccc1C#Cc1ccc([C@@H]2[C@H]3CN(S(C)(=O)=O)CCCCN3[C@H]2CO)cc1	93.9	-2.8	-3.8	/	/	/	/
Cc1ccccc1S(=O)(=O)N1[C@H](C#N)[C@H](c2ccc(-c3ccc(F)cc3)cc2)[C@@H]1CO	92.2	21.0	-24.3	/	/	/	/
COCC(=O)Nc1ccc2c(c1)C(=O)N(C)C[C@H](OC)[C@@H](C)CN(C(=O)c1cnccn1)[C@@H](C)CO2	30.8	-5.0	24.1	/	/	/	/
C[C@@H]1CCCCO[C@@H](CN(C)C(=O)Nc2ccc3c(c2)OCO3)[C@@H](C)CN([C@@H](C)CO)C(=O)c2cc(NC(=O)Nc3ccc4c(c3)OCO4)ccc2O1	/	11.2	-74.5	/	/	/	/
O=C(Nc1cccc(F)c1)N1CCCCN2[C@@H](CO)[C@@H](c3ccc(-c4ccncc4)cc3)[C@@H]2C1	?	11.4	-57.6	104.5*	82.9	22.6	43.1*
Cc1ccc(S(=O)(=O)N(C)C[C@@H]2Oc3ncc(-c4ccncc4)cc3C(=O)N([C@H](C)CO)C[C@H]2C)cc1	/	-6.5	-70.1	/	/	/	/
CO[C@H]1CN(C)C(=O)c2cc(NC(=O)c3ccc4c(c3)OCO4)ccc2OC[C@@H](C)NC[C@H]1C	-61.1	0.0	16.6	/	/	/	/
C[C@H](CO)N1C[C@H](C)[C@@H](CN(C)C(=O)C2CCCCC2)OCCCC[C@H](C)Oc2ccc(NC(=O)Nc3cccc4ccccc34)cc2C1=O	118.9*	0.2	-6.2	88.3	48.7	-11.7	?
COc1ccc(C#Cc2ccc3c(c2)[C@@H]2[C@@H](CCN2C(=O)c2ccncc2)[C@@H](CO)N3)cc1	122.5*	-17.6	-67.6	105.2*	56.8	-18.4	12.9
COc1ccc(S(=O)(=O)Nc2ccc3c(c2)C(=O)N([C@@H](C)CO)C[C@@H](C)[C@H](CN(C)Cc2ccccc2)O3)cc1	-1.2	3.7	4.0	/	/	/	/
CCCC(=O)N1CC2(C1)CN(Cc1cccnc1)[C@H](CO)c1[nH]c3cc(OC)ccc3c12	/	5.6	-20.9	/	/	/	/
C[C@H](CO)N1C[C@H](C)[C@H](CN(C)S(=O)(=O)c2ccc(F)cc2)OCCCC[C@H](C)Oc2ccc(NS(C)(=O)=O)cc2C1=O	37.0	-0.4	1.3	/	/	/	/
C[C@H](CO)N1C[C@H](C)[C@H](CN(C)C(=O)C2CCC2)Oc2cc(-c3ccc(F)cc3)ccc2S1(=O)=O	82.5	/	-38.3	/	/	/	/
C[C@@H]1CCCCO[C@@H](CN(C)Cc2ccc(Cl)c(Cl)c2)[C@@H](C)CN([C@H](C)CO)C(=O)c2cc(NC(=O)c3ccccc3)ccc2O1	95.9*	5.2	-14.2	113.7*	48.7	5.5	13.9
COc1ccc(S(=O)(=O)Nc2ccc3c(c2)C(=O)N([C@H](C)CO)C[C@@H](C)[C@H](CN(C)C(=O)Nc2ccccc2)OCCCC[C@@H](C)O3)cc1	67.3	2.4	-35.9	/	/	/	/
